Reference: article PMC7862700, “An all-to-all approach to the identification of sequence-specific readers for epigenetic DNA modifications on cytosine”

Tests used:
Experiment in all cases: DAPPL (digital affinity profiling via proximity ligation, sequencing); 10 mM Tris-HCl pH 7.5, 50 mM NaCl, 1 mM DTT, 4% glycerol, room temperature, 30 min; GST-TFs on glutathione beads, 16-mer random dsDNA library, 0.1% formaldehyde crosslink after washing; high values mean tight binding
Settings in all cases: protein: recombinant; tags: N-terminal GST; dsDNA, one strand shown
[1] = target: T1, ERF (Homo sapiens, UniProt P50548 1-548)
T1 sequence: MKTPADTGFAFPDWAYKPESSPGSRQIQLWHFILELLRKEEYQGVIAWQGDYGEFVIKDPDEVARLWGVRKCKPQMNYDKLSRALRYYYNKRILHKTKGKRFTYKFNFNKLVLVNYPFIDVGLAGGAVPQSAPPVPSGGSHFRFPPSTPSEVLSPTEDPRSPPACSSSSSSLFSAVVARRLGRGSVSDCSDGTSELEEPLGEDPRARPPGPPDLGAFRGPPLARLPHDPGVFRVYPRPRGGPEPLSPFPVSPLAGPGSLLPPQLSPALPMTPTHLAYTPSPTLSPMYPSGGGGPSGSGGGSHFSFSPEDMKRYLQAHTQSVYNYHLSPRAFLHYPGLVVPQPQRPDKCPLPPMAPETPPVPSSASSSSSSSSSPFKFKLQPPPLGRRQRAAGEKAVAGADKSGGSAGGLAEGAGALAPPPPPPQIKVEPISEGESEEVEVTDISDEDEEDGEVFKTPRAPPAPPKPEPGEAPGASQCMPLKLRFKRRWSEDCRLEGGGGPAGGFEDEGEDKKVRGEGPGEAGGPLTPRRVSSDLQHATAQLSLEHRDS
Procedure, shortened: (§1)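 After expression in yeast as GST fusions, human transcription factors were bound to glutathione beads, DNA-barcoded and mixed with a tag-only sample. The pools were incubated with 200 nmole of a 16-mer random double-stranded DNA library in Tris/NaCl/DTT/glycerol buffer (30 min, room temperature), washed and crosslinked with 0.1% formaldehyde. Proximity ligation with BsaI/T4 ligase ran for 1 h at 37 °C, before PCR amplification and sequencing on an Illumina NextSeq500. Binding signal is a hexamer's read frequency for a factor divided by its frequency for the tag-only sample.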

[2] = target: T2, ETV3L (Homo sapiens, UniProt Q6ZN32 1-361)
T2 sequence: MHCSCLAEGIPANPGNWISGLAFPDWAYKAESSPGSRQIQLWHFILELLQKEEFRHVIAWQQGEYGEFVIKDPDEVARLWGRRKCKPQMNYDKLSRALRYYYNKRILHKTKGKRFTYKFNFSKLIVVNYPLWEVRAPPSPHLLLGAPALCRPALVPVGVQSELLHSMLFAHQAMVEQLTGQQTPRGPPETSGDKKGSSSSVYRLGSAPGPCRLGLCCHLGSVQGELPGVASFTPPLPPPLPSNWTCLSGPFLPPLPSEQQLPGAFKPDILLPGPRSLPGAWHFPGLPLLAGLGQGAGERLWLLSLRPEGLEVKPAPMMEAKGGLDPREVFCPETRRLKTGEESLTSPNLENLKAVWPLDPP
Procedure, shortened: as §1

[3] = target: T3, ETS2 (Homo sapiens, UniProt P15036 1-469)
T3 sequence: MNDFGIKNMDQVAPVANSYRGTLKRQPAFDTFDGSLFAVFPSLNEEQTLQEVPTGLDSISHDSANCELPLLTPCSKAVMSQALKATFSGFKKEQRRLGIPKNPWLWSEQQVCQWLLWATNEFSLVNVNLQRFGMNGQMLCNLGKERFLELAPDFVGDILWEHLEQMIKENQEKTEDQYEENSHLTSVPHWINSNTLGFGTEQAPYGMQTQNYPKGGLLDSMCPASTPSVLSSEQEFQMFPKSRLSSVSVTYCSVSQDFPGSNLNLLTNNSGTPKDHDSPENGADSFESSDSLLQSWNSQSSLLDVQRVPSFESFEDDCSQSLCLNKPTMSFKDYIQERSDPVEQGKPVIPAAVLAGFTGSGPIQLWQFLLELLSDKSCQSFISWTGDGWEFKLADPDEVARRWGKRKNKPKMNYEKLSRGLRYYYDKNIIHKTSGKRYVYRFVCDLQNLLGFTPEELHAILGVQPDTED
Procedure, shortened: as §1

[4] = target: T4, SPDEF (Homo sapiens, UniProt O95238 1-335)
T4 sequence: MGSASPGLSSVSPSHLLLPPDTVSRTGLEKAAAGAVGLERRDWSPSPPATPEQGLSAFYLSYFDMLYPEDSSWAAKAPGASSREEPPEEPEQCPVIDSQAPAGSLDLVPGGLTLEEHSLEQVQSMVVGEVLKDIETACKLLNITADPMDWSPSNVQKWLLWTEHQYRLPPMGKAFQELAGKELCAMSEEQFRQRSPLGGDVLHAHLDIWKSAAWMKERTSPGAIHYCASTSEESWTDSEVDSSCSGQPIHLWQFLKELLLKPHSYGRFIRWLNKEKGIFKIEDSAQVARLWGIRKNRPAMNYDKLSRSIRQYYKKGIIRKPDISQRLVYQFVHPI
Procedure, shortened: as §1

[5] = target: T5, ETV7 (Homo sapiens, UniProt Q9Y603 1-341)
T5 sequence: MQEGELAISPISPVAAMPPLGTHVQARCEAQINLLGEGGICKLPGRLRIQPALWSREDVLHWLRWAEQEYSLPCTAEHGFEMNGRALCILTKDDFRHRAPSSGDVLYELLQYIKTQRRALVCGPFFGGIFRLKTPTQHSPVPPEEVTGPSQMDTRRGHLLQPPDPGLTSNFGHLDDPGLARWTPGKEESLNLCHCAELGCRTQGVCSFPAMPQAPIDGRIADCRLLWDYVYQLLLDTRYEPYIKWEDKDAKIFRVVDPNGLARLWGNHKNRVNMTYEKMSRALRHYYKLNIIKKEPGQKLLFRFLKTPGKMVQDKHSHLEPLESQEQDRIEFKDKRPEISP
Procedure, shortened: as §1

[6] = target: T6, ELF5 (Homo sapiens, UniProt Q9UKW6-2 1-255)
T6 sequence: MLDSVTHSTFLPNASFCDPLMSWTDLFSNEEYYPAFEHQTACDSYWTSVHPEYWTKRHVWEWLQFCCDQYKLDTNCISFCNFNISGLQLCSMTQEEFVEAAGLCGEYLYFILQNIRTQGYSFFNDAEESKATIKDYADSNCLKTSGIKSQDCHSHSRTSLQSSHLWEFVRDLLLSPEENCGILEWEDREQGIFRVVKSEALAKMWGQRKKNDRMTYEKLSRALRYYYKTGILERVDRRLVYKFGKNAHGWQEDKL
Procedure, shortened: as §1

[7] = target: T7, ETV3 (Homo sapiens, UniProt P41162-2 1-143)
T7 sequence: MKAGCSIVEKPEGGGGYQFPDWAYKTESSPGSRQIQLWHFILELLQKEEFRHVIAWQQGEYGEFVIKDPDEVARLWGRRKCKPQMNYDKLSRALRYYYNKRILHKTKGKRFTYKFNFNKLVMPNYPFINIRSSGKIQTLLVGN
Procedure, shortened: as §1

[8] = target: ETV6 (Homo sapiens, UniProt P41212 1-452)
Procedure, shortened: as §1

ETV6, sequence (P41212 whole entry): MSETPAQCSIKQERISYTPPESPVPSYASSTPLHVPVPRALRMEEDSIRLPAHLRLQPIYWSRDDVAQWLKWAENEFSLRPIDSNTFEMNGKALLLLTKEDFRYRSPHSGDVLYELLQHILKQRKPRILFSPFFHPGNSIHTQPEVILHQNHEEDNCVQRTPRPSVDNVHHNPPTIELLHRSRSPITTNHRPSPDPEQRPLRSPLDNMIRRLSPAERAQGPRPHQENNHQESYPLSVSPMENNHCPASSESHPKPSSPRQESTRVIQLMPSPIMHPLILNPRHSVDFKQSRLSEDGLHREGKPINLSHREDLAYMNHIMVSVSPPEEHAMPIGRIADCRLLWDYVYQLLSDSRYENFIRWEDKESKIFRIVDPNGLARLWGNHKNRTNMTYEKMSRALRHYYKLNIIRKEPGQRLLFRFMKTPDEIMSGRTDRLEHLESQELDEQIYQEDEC

| Sequence | binding signal [1] | binding signal [2] | binding signal [3] | binding signal [4] | binding signal [5] | binding signal [6] | binding signal [7] | binding signal [8] |
| --- | --- | --- | --- | --- | --- | --- | --- | --- |
| TCCGAC | 1.57 fold enrichment (6-mer frequency, TF over GST control) | 1.47 fold enrichment (6-mer frequency, TF over GST control) | 1.48 fold enrichment (6-mer frequency, TF over GST control) | 1.43 fold enrichment (6-mer frequency, TF over GST control) | 1.43 fold enrichment (6-mer frequency, TF over GST control) | 1.61 fold enrichment (6-mer frequency, TF over GST control) | 1.43 fold enrichment (6-mer frequency, TF over GST control) | 1.55 fold enrichment (6-mer frequency, TF over GST control) |
| CTTCAA | 1.41 fold enrichment (6-mer frequency, TF over GST control) | 1.3 fold enrichment (6-mer frequency, TF over GST control) | 1.25 fold enrichment (6-mer frequency, TF over GST control) | 1.34 fold enrichment (6-mer frequency, TF over GST control) | 1.27 fold enrichment (6-mer frequency, TF over GST control) | 1.32 fold enrichment (6-mer frequency, TF over GST control) | 1.29 fold enrichment (6-mer frequency, TF over GST control) | 1.39 fold enrichment (6-mer frequency, TF over GST control) |
| TAACCT | 1.35 fold enrichment (6-mer frequency, TF over GST control) | 1.28 fold enrichment (6-mer frequency, TF over GST control) | 1.31 fold enrichment (6-mer frequency, TF over GST control) | 1.23 fold enrichment (6-mer frequency, TF over GST control) | 1.26 fold enrichment (6-mer frequency, TF over GST control) | 1.29 fold enrichment (6-mer frequency, TF over GST control) | 1.31 fold enrichment (6-mer frequency, TF over GST control) | 1.23 fold enrichment (6-mer frequency, TF over GST control) |
| TTTGAT | 1.21 fold enrichment (6-mer frequency, TF over GST control) | 1.28 fold enrichment (6-mer frequency, TF over GST control) | 1.26 fold enrichment (6-mer frequency, TF over GST control) | 1.12 fold enrichment (6-mer frequency, TF over GST control) | 1.28 fold enrichment (6-mer frequency, TF over GST control) | 1.26 fold enrichment (6-mer frequency, TF over GST control) | 1.32 fold enrichment (6-mer frequency, TF over GST control) | 1.26 fold enrichment (6-mer frequency, TF over GST control) |
| GGCTCT | 1.36 fold enrichment (6-mer frequency, TF over GST control) | 1.34 fold enrichment (6-mer frequency, TF over GST control) | 1.2 fold enrichment (6-mer frequency, TF over GST control) | 1.13 fold enrichment (6-mer frequency, TF over GST control) | 1.44 fold enrichment (6-mer frequency, TF over GST control) | 1.15 fold enrichment (6-mer frequency, TF over GST control) | 1.34 fold enrichment (6-mer frequency, TF over GST control) | 1.3 fold enrichment (6-mer frequency, TF over GST control) |
| ATGACG | 1.39 fold enrichment (6-mer frequency, TF over GST control) | 1.34 fold enrichment (6-mer frequency, TF over GST control) | 1.26 fold enrichment (6-mer frequency, TF over GST control) | 1.45 fold enrichment (6-mer frequency, TF over GST control) | 1.16 fold enrichment (6-mer frequency, TF over GST control) | 1.44 fold enrichment (6-mer frequency, TF over GST control) | 1.2 fold enrichment (6-mer frequency, TF over GST control) | 1.28 fold enrichment (6-mer frequency, TF over GST control) |
| CCGATT | 1.28 fold enrichment (6-mer frequency, TF over GST control) | 1.43 fold enrichment (6-mer frequency, TF over GST control) | 1.39 fold enrichment (6-mer frequency, TF over GST control) | 1.32 fold enrichment (6-mer frequency, TF over GST control) | 1.31 fold enrichment (6-mer frequency, TF over GST control) | 1.39 fold enrichment (6-mer frequency, TF over GST control) | 1.38 fold enrichment (6-mer frequency, TF over GST control) | 1.52 fold enrichment (6-mer frequency, TF over GST control) |
| TCACCA | 1.12 fold enrichment (6-mer frequency, TF over GST control) | 1.16 fold enrichment (6-mer frequency, TF over GST control) | 1.08 fold enrichment (6-mer frequency, TF over GST control) | 1.13 fold enrichment (6-mer frequency, TF over GST control) | 1.04 fold enrichment (6-mer frequency, TF over GST control) | 1.07 fold enrichment (6-mer frequency, TF over GST control) | 1.19 fold enrichment (6-mer frequency, TF over GST control) | 1.08 fold enrichment (6-mer frequency, TF over GST control) |
| CTCCTC | 1.32 fold enrichment (6-mer frequency, TF over GST control) | 1.61 fold enrichment (6-mer frequency, TF over GST control) | 1.33 fold enrichment (6-mer frequency, TF over GST control) | 1.29 fold enrichment (6-mer frequency, TF over GST control) | 1.29 fold enrichment (6-mer frequency, TF over GST control) | 1.32 fold enrichment (6-mer frequency, TF over GST control) | 1.22 fold enrichment (6-mer frequency, TF over GST control) | 1.38 fold enrichment (6-mer frequency, TF over GST control) |
